# Results: PubChem BioAssay (NCATS)
# Records with an inconclusive call do not appear. A call without a number means that no potency is given here. Active and inactive are the calls of the source. The call rests on the fitted dose curve; in most records, active means well fitted curve in the direction sought with a large enough effect; inconclusive means small, poorly fitted or top-dose-only effect, or another doubt; inactive means no such curve, though single readings can be large; an effect the other way counts as inactive or inconclusive.
# Legend:
# [1] = qHTS of pediatric cancer cell lines to identify multiple opportunities for drug repurposing: Primary screen for LAN-5 cells (AID 1347100); further: potency means the concentration at half of the fitted maximal effect
# Procedure, shortened: (§1)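 Viability after 48 h compound treatment at 37C, 500-1,000 cells/well, read as ATP luminescence with CellTiter-Glo. Primary screens used 11-point (MIPE, 0.78 nM-46 µM) or 8-point (NPC, 0.59 nM-46 µM) final concentrations; follow-up screens used 11-point dilutions.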
# [2] = qHTS of pediatric cancer cell lines to identify multiple opportunities for drug repurposing: Primary screen for Rh18 cells (AID 1347102); further: nearly all actives have a fitted effect of over 65% in size; further: potency means the concentration at half of the fitted maximal effect
# Procedure, shortened: as §1
# [3] = qHTS of pediatric cancer cell lines to identify multiple opportunities for drug repurposing: Primary screen for control Hh wild type fibroblast cells (AID 1347106);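 further: series mostly up to about 46 µM; a drop in luminescence marks cytotoxicity and a rise apparent proliferation; nearly all actives have a fitted effect of over 55% in size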
# Procedure, shortened: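 Cells (500-1,000/well) in growth media were settled 5 h at 37 degrees C, then given compounds for 48 h. Viability was read as CellTiter-Glo luminescence. Primary runs used MIPE at 11 points (0.78 nM-46 µM) and NPC at 8 points (0.59 nM-46 µM); follow-ups used 11 points.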
# [4] = qHTS of pediatric cancer cell lines to identify multiple opportunities for drug repurposing: Primary screen for OHS-50 cells (AID 1347103); further: nearly all actives have a fitted effect of over 40% in size; further: potency means the concentration at half of the fitted maximal effect
# Procedure, shortened: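 Cells (500-1,000/well) rested 5 h, then received compounds for 48 h; metabolically active cells were measured by CellTiter-Glo luminescence. Final concentrations spanned up to 46 µM (MIPE, 11-point) or 0.59 nM-46 µM (NPC, 8-point) in primary screens, 11-point in follow-ups.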
# [5] = qHTS of pediatric cancer cell lines to identify multiple opportunities for drug repurposing: Primary screen for RD cells (AID 1347104); further: nearly all actives have a fitted effect of over 55% in size; further: potency means the concentration at half of the fitted maximal effect
# Procedure, shortened: (§2)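 Following a 5-hour attachment period, cells at 500-1,000/well received compounds and were cultured for 48 hours. CellTiter-Glo was added and luminescence read to estimate viable, metabolically active cells.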
# [6] = qHTS of pediatric cancer cell lines to identify multiple opportunities for drug repurposing: Primary screen for Rh41 cells (AID 1347108); further: nearly all actives have a fitted effect of over 70% in size; further: potency means the concentration at half of the fitted maximal effect
# Procedure, shortened: as §2
# [7] = qHTS of pediatric cancer cell lines to identify multiple opportunities for drug repurposing: Confirmatory screen for DAOY cells (AID 1347114); further: nearly all actives have a fitted effect of over 65% in size; further: potency means the concentration at half of the fitted maximal effect
# Procedure, shortened: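 Viability measured as metabolically active cells via CellTiter-Glo luminescence following 48 hours of compound exposure, 11-point dilutions in confirmatory testing. 500-1,000 cells/well plated 5 hours before dosing; controls were DMSO and 2.3 µM bortezomib.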
# [8] = qHTS of pediatric cancer cell lines to identify multiple opportunities for drug repurposing: Confirmatory screen for NB-EBc1 cells (AID 1347115); further: nearly all actives have a fitted effect of over 45% in size; further: potency means the concentration at half of the fitted maximal effect
# Procedure, shortened: as §1
# [9] = qHTS of pediatric cancer cell lines to identify multiple opportunities for drug repurposing: Primary screen for MG 63 (6-TG R) cells (AID 1347105); further: nearly all actives have a fitted effect of over 50% in size; further: potency means the concentration at half of the fitted maximal effect
# Procedure, shortened: as §2
# [10] = qHTS of pediatric cancer cell lines to identify multiple opportunities for drug repurposing: Primary screen for Rh30 cells (AID 1347107); further: nearly all actives have a fitted effect of over 75% in size; further: potency means the concentration at half of the fitted maximal effect
# Procedure, shortened: as §1
# [11] = qHTS of pediatric cancer cell lines to identify multiple opportunities for drug repurposing: Confirmatory screen for NB1643 cells (AID 1347109); further: nearly all actives have a fitted effect of over 45% in size; further: potency means the concentration at half of the fitted maximal effect
# Procedure, shortened: as §1
# [12] = qHTS of pediatric cancer cell lines to identify multiple opportunities for drug repurposing: Confirmatory screen for LAN-5 cells (AID 1347113); further: nearly all actives have a fitted effect of over 65% in size; further: potency means the concentration at half of the fitted maximal effect
# Procedure, shortened: as §1
# [13] = qHTS of pediatric cancer cell lines to identify multiple opportunities for drug repurposing: Confirmatory screen for BT-37 cells (AID 1347117); further: nearly all actives have a fitted effect of over 55% in size; further: potency means the concentration at half of the fitted maximal effect
# Procedure, shortened: as §1
# [14] = qHTS of pediatric cancer cell lines to identify multiple opportunities for drug repurposing: Confirmatory screen for MG 63 (6-TG R) cells (AID 1347119); further: nearly all actives have a fitted effect of over 55% in size; further: potency means the concentration at half of the fitted maximal effect
# Procedure, shortened: as §1
# [15] = qHTS of pediatric cancer cell lines to identify multiple opportunities for drug repurposing: Confirmatory screen for A673 cells (AID 1347110); further: nearly all actives have a fitted effect of over 65% in size; further: potency means the concentration at half of the fitted maximal effect
# Procedure, shortened: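 Viability was read as ATP luminescence (CellTiter-Glo) after 48 h of compound exposure at 37 C in A673 cells seeded at 500-1,000/well. Titrations reached 46 uM final, with 11 points in the confirmatory screen. Concentration-response curves were fitted directly.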
# [16] = qHTS of pediatric cancer cell lines to identify multiple opportunities for drug repurposing: Confirmatory screen for SK-N-MC cells (AID 1347111);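 further: cells exposed to compound for 48 h before the readout; nearly all actives have a fitted effect of over 70% in size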; further: potency means the concentration at half of the fitted maximal effect
# Procedure, shortened: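 SK-N-MC cells at 500-1,000 cells/well in growth media were pre-incubated 5 h, then exposed to compounds at 11-point dilutions for 48 h at 37 degrees C, 5% CO2. Viability was read as CellTiter-Glo luminescence.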
# [17] = qHTS of pediatric cancer cell lines to identify multiple opportunities for drug repurposing: Confirmatory screen for TC32 cells (AID 1347118); further: nearly all actives have a fitted effect of over 65% in size; further: potency means the concentration at half of the fitted maximal effect
# Procedure, shortened: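 qHTS, TC32, 48 h drug treatment, CellTiter-Glo luminescence as a proxy for metabolically active cells; primary top concentration 46 µM (MIPE 11-pt, NPC 8-pt); confirmatory 11-pt.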
smiles,measurement,setting,value
CC(O)=C(C#N)C(=O)Nc1ccc(C(F)(F)F)cc1,Potency,[1],inactive
same,Potency,[2],inactive
same,Potency,[3],inactive
CCCCOCCOc1nc(-c2ccc(C(=O)O)c(F)c2)sc1C,Potency,[1],inactive
same,Potency,[4],0.485 µM (active)
same,Potency,[5],inactive
same,Potency,[3],inactive
Cc1nn(Cc2ccccc2Cl)c(C)c1CN(C)CC(O)COc1ccc(Cl)cc1 (stereo not given),Potency,[1],20.9 µM (active)
same,Potency,[4],24.3 µM (active)
same,Potency,[5],33.2 µM (active)
same,Potency,[3],inactive
same,Potency,[6],18.7 µM (active)
same,Potency,[7],23.3 µM (active)
same,Potency,[8],inactive
CNc1nc(-c2ccc3c(N)n[nH]c3c2)cc(N2C[C@@H](C(=O)NC3CCCCC3)CC[C@@H]2C)n1,Potency,[1],26.4 µM (active)
same,Potency,[4],0.273 µM (active)
same,Potency,[5],20.9 µM (active)
same,Potency,[9],3.72 µM (active)
same,Potency,[3],inactive
same,Potency,[10],inactive
O=C(Nc1ccccc1)Nc1ccc(-c2ccc(C(=O)[C@H]3CCC[C@H]3C(=O)O)cc2)cc1,Potency,[1],inactive
same,Potency,[2],inactive
same,Potency,[3],inactive
CCC(=O)NCC[C@@H]1CCc2ccc3c(c21)CCO3,Potency,[1],inactive
same,Potency,[2],inactive
same,Potency,[9],inactive
same,Potency,[3],inactive
same,Potency,[10],inactive
Cc1cc2c(cc1C1(c3ccc(C(=O)O)cn3)CC1)C(C)(C)CCC2(C)C,Potency,[1],inactive
same,Potency,[2],inactive
same,Potency,[9],inactive
same,Potency,[3],inactive
same,Potency,[6],inactive
c1ccc(-c2oc3ncnc(NC[C@@H]4CCCO4)c3c2-c2ccccc2)cc1,Potency,[1],18.7 µM (active)
same,Potency,[4],27.3 µM (active)
same,Potency,[5],29.6 µM (active)
same,Potency,[3],inactive
same,Potency,[10],18.7 µM (active)
same,Potency,[6],18.7 µM (active)
CCCCC(C=O)NC(=O)C(CC(C)C)NC(=O)OCc1ccccc1 (stereo not given),Potency,[1],inactive
same,Potency,[2],inactive
same,Potency,[9],inactive
same,Potency,[3],inactive
CN(C)CCCNC(=O)c1ccc(-c2cc(O)c3ncccc3c2)cc1,Potency,[1],inactive
same,Potency,[2],inactive
same,Potency,[9],inactive
Cn1cnc(-c2cc3nccc(Oc4ccc(NC(=S)NC(=O)Cc5ccccc5)cc4F)c3s2)c1,Potency,[1],16.6 µM (active)
same,Potency,[4],34.3 µM (active)
same,Potency,[3],inactive
COc1cc(N2CCN(C)CC2)ccc1Nc1nc(N)c(C(=O)c2c(Cl)cccc2Cl)s1,Potency,[1],16.6 µM (active)
same,Potency,[4],inactive
same,Potency,[9],inactive
same,Potency,[3],inactive
same,Potency,[10],inactive
same,Potency,[6],inactive
CCCCn1c(=O)n(Cc2ccccc2F)c(=O)c2[nH]c(Cc3ccc(NC(C)=O)cc3)nc21,Potency,[1],inactive
same,Potency,[2],inactive
same,Potency,[9],18.7 µM (active)
same,Potency,[3],inactive
same,Potency,[11],inactive
same,Potency,[12],inactive
same,Potency,[8],inactive
same,Potency,[13],inactive
same,Potency,[14],inactive
CN(C)S(=O)(=O)c1ccc2c(c1)C(=Cc1cc3c([nH]1)CCCC3)C(=O)N2,Potency,[1],2.35 µM (active)
same,Potency,[2],inactive
same,Potency,[9],inactive
COc1cc2c(cc1OC)CC(=O)N(CCCN(C)C[C@H]1Cc3cc(OC)c(OC)cc31)CC2,Potency,[1],inactive
same,Potency,[2],inactive
same,Potency,[9],inactive
same,Potency,[3],inactive
same,Potency,[10],inactive
COc1cc2nccc(Oc3ccc(NC(=O)Nc4cc(C)on4)c(Cl)c3)c2cc1OC,Potency,[1],10.5 µM (active)
same,Potency,[4],19.3 µM (active)
same,Potency,[5],33.2 µM (active)
same,Potency,[6],14.8 µM (active)
same,Potency,[15],18.5 µM (active)
same,Potency,[16],16.5 µM (active)
same,Potency,[12],inactive
same,Potency,[17],18.5 µM (active)
NC(=O)c1nnn(Cc2cc(Cl)c(C(=O)c3ccc(Cl)cc3)c(Cl)c2)c1N,Potency,[1],20.9 µM (active)
same,Potency,[4],21.7 µM (active)
same,Potency,[9],inactive
same,Potency,[3],inactive
O=C(C=Cc1ccc(O)cc1)c1ccc(O)cc1O,Potency,[1],20.9 µM (active)
same,Potency,[2],inactive
same,Potency,[3],inactive
Cc1csc(-c2nnc(Nc3ccc(Oc4ncccc4-c4ccnc(N)n4)cc3)c3ccccc23)c1,Potency,[1],0.001 µM (active)
same,Potency,[2],inactive
same,Potency,[9],inactive
same,Potency,[3],inactive
same,Potency,[10],inactive
same,Potency,[15],9.27 µM (active)
same,Potency,[16],0.0261 µM (active)
same,Potency,[7],23.3 µM (active)
Nc1nc(Cl)nc2c1ncn2[C@@H]1O[C@H](CO)[C@@H](O)[C@H]1F,Potency,[1],0.0372 µM (active)
same,Potency,[2],inactive
same,Potency,[9],1.18 µM (active)
same,Potency,[3],inactive
same,Potency,[10],inactive
COc1nccc(-c2c(-c3ccc(F)cc3)ncn2C2CCNCC2)n1,Potency,[1],inactive
same,Potency,[2],inactive
same,Potency,[9],inactive
same,Potency,[3],inactive
same,Potency,[6],inactive
COc1ccc(-c2cc3nccn3c(Nc3ncccc3C(N)=O)n2)cc1OC,Potency,[1],1.48 µM (active)
same,Potency,[4],1.93 µM (active)
same,Potency,[9],inactive
same,Potency,[3],inactive
same,Potency,[6],2.35 µM (active)
COC(=O)[C@H](c1ccccc1Cl)N1CCc2sccc2C1,Potency,[1],inactive
same,Potency,[2],inactive
same,Potency,[9],inactive
same,Potency,[3],inactive
same,Potency,[10],inactive
same,Potency,[6],inactive
same,Potency,[11],inactive
same,Potency,[15],inactive
same,Potency,[16],inactive
same,Potency,[12],inactive
same,Potency,[7],inactive
same,Potency,[8],inactive
same,Potency,[13],inactive
same,Potency,[17],inactive
same,Potency,[14],inactive
NC1(C(=O)N[C@@H](CCO)c2ccc(Cl)cc2)CCN(c2ncnc3[nH]ccc23)CC1,Potency,[1],18.7 µM (active)
same,Potency,[2],2.35 µM (active)
same,Potency,[9],7.43 µM (active)
same,Potency,[3],inactive
same,Potency,[6],0.743 µM (active)
CCCCCCOC(=O)N=C(N)c1ccc(NCc2nc3cc(C(=O)N(CCC(=O)OCC)c4ccccn4)ccc3n2C)cc1,Potency,[1],23.5 µM (active)
same,Potency,[2],inactive
same,Potency,[9],inactive
same,Potency,[3],inactive
same,Potency,[10],inactive
Clc1ccc(COC(Cn2ccnc2)c2ccc(Cl)cc2Cl)c(Cl)c1 (stereo not given),Potency,[1],23.5 µM (active)
same,Potency,[4],19.3 µM (active)
same,Potency,[3],inactive
COc1cc([C@@H]2c3cc4c(cc3[C@@H](O[C@@H]3O[C@@H]5CO[C@@H](C)O[C@@H]5[C@H](O)[C@@H]3O)[C@H]3COC(=O)[C@H]23)OCO4)cc(OC)c1O,Potency,[1],0.235 µM (active)
same,Potency,[4],2.73 µM (active)
same,Potency,[3],inactive
same,Potency,[10],inactive
same,Potency,[11],1.47 µM (active)
same,Potency,[15],4.65 µM (active)
same,Potency,[16],1.04 µM (active)
same,Potency,[12],1.47 µM (active)
same,Potency,[8],1.47 µM (active)
same,Potency,[13],0.737 µM (active)
same,Potency,[17],0.657 µM (active)
same,Potency,[14],5.85 µM (active)
